This excerpt belongs to a sample that is enriched for hits.
Shiga toxin inh = Shiga toxin inhibition | Vero cells, Shiga toxin protein synthesis inhibition reporter | inhibition, % at 38.7 µM | 290,000 compounds, 9.2% hits; in the data active = inhibition mostly above about 28%, no sharp cut-off; inactive = mostly below about 43%; note: 0% is about no effect
SARS PLpro yeast = blocks SARS-CoV papain-like protease in a yeast assay; 330,000 compounds, 0.19% hits; Potency, µM (doses to about 32.9 µM), for inactives: top-dose activity, positive = growth rescue, usual class: activators; AID 485353; S. cerevisiae expressing SARS-CoV PLpro, growth rescue; note: potency is the fitted concentration of half-maximal effect; 0% is about no effect; nearly all actives have a fitted effect of over 55% in size
NS1 inh = blocks influenza NS1 protein function; 270,000 compounds, 0.4% hits; AID 2326; Potency, µM (top dose mostly 46.1 µM), for inactives: top-dose activity, positive = more growth; note: potency is the fitted concentration of half-maximal effect; actives are rising curves; nearly all actives have a fitted effect of over 50% in size
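A cell-based growth assay was used: compounds that relieve NS1-induced slow growth of budding yeast raise OD600. Assay medium was yeast nitrogen base with ammonium sulphate and -URA supplement, pH 6.0, with 2% galactose.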
TbPYK inhibitor = inhibitors of Trypanosoma brucei pyruvate kinase | Q57TT1 | 410,000 compounds, 0.12% hits | Potency, µM (doses to about 76.8 µM), without a hit: at the top dose activity, negative = inhibition, usual class: inhibitors | TbPYK enzyme, Kinase-Glo Plus ATP luminescence, 45 min | AID 624173; active = well fitted curve in the direction sought with a large enough effect; inconclusive = small, poorly fitted or top-dose-only effect, or another doubt; inactive = no such curve, though single readings can be large; an effect the other way counts as inactive or inconclusive; note: potency is the fitted concentration of half-maximal effect; % is set by controls: 0 for no effect and ±100 for the full control effect; nearly all actives have a fitted effect of over 50% in size
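Luminescence from Kinase-Glo Plus, added after a 45-minute room-temperature reaction, served as the end-point read-out. The enzyme and substrate were preincubated with compound before ADP (130 uM final) initiated turnover. Concentration-effect curves came from normalized qHTS data.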
CHX counter = affects cycloheximide protein synthesis inhibition readout, counter-screen; AID 2314; max response, %; 300,000 compounds, 12% hits; cell reporter, cycloheximide protein synthesis inhibition counterscreen; in the data active = max response mostly above about 13%, no sharp cut-off; inactive = mostly below about 14%; note: read at 38.3 µM for the half of the compounds with a filed dose; 0% is about no effect
LmPK inhibitor = LmPK (Leishmania mexicana) enzyme inhibition. 290,000 compounds, 0.37% hits. Potency, µM (doses to about 57.5 µM), inactives show at the highest dose activity change, negative = inhibition, actives largely listed as inhibitors. purified LmPK, Kinase-Glo ATP luminescence, 1 h; active = well fitted curve in the direction sought with a large enough effect; inconclusive = small, poorly fitted or top-dose-only effect, or another doubt; inactive = no such curve, though single readings can be large; an effect the other way counts as inactive or inconclusive; note: potency is the fitted concentration of half-maximal effect; % is set by controls: 0 for no effect and ±100 for the full control effect
Target sequence (Q27686 whole entry, looked up): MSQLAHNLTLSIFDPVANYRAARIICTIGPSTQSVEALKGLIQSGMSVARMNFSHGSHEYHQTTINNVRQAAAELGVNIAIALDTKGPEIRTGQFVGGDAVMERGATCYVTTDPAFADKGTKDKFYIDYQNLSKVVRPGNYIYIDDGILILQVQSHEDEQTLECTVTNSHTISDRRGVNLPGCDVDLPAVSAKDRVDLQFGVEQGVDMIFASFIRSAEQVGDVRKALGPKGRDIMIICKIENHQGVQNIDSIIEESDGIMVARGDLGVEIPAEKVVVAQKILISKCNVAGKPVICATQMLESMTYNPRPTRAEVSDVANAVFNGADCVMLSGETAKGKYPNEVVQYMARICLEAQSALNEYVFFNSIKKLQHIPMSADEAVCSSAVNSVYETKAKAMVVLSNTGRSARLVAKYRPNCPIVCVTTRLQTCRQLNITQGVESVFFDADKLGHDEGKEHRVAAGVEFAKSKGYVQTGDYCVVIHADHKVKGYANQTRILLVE
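0.1 nM LmPK, 0.5 mM PEP, 0.1 mM ADP; 50 mM imidazole pH 7.2, 7 mM MgCl2, 50 mM KCl; 1 h RT. Kinase-Glo luminescence readout, normalized to no-enzyme (full inhibition) and uninhibited wells.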
* hit, by the source's call; ? = inconclusive; . = no result shown; + = active, no number. Unless noted, calls come from the whole dose curve.

SMILES	Shiga toxin inh	SARS PLpro yeast	NS1 inh	TbPYK inhibitor	CHX counter	LmPK inhibitor
COc1ccccc1C(=O)N/C(=C\c1cn(S(=O)(=O)N(C)C)c2ccccc12)C(=O)NCCN1CCOCC1	-3	-3%	5%	-8%	7	0%
Cc1ccc(C(=O)Nc2nnc(CC(=O)N/N=C/c3ccc(O)c(O)c3)s2)cc1	8	0%	?	4%	24*	1%
O=C(NCc1ccccc1Cl)C(=O)c1c[nH]c2ccccc12	71*	0%	-4%	4%	29*	2%
COc1ccc(NC(=O)c2cc3ccccc3[nH]2)cc1	64*	1%	-15%	-5%	40*	-5%
COc1ccc(CCNc2oc(COc3ccc(Br)cc3)nc2C#N)cc1OC	-4	-2%	-52%	-5%	-6	10%
O=C(NC(=S)Nc1ccc(NC(=O)c2cccs2)cc1)c1ccco1	12	-15%	15%	-22%	8	3%
COc1ccc(OCc2cc(C(=O)NC3CCc4ccccc43)no2)c(Cl)c1 (configuration not stated)	-1	?	4%	6%	0	-7%
CCCCSc1nc2c(cnn2-c2ccccc2)c(=O)n1N	94*	-2%	-37%	5%	42*	-16%
Oc1ccccc1-c1ccn[nH]1	.	-1%	.	1%	.	.
Clc1ccc(-n2cc(COCc3ccccc3)nn2)cc1	57*	-3%	.	-3%	24	0%
COc1ccc(OCCSc2nnc(-c3ccccc3)n2N)cc1	11	4%	-8%	1%	9	2%
CC(=O)Nc1ccc(/C=C/c2nc3ccccc3o2)cc1	101*	-7%	-34%	-5%	54*	1%
CC(C)N(C(=O)COc1ccc(Br)cc1Cl)C(C)C	-16	1%	-51%	5%	-2	3%
O=C(COc1ccccc1O)Nc1ccc(Cl)cc1	56*	-7%	-34%	-2%	28*	1%
CCCC(=O)n1nc(-c2ccc(Cl)cc2)nc1SC	67*	-4%	-5%	6%	23*	-7%
Cc1ccc(S(=O)(=O)/N=C2\C=C(Nc3cccc(C(=O)O)c3)C(=O)c3ccccc32)cc1	35	-1%	-21%	-14%	6	-11%
COc1ccc(OC)c(Cc2nnc(CCC(=O)N3CCN(C4CCCC4)CC3)o2)c1	99*	4%	0%	1%	40*	1%
CCCCn1c(SCC(=O)NCc2ccco2)nc2c(sc3ccccc32)c1=O	18	16%	8%	-15%	15	-5%
CC1(C)CC(=O)c2sc(NC(=O)CCS(=O)(=O)c3ccccc3)nc2C1	16	0%	-11%	-3%	30*	5%
O=C(N/N=C/c1oc(O)c2ccccc12)c1ccccc1	62*	-7%	.	-11%	17	-5%
CCCC1CCC(c2ccc(OCC)cc2)=CC1=O (configuration not stated)	34*	-1%	-30%	3%	43*	1%
Cc1cccc(S(=O)(=O)c2c(C)cc(C)[nH]c2=O)c1	28	1%	2%	-5%	30*	-3%
COc1ccc(CN2C(=O)C(CC(=O)NC3CCCC3)CC(C(=O)N(C(C)C)C(C)C)=C2C)cc1 (configuration not stated)	.	.	.	-13%	.	.
Cc1csc(NC(=O)c2ccccc2O)n1	89*	-49%	-203%	-1%	56*	-10%
Cc1ccc(NC2=C/C(=N/S(=O)(=O)c3cccs3)c3ccccc3C2=O)cc1	145*	-14%	?	-15%	48*	-8%
SMILES	Shiga toxin inh	SARS PLpro yeast	NS1 inh	TbPYK inhibitor	CHX counter	LmPK inhibitor
CCn1c(SCC(=O)c2ccccc2)nnc1-c1cccc(Cl)c1	.	.	.	0%	.	.
Cc1csc(NC(=O)C2CCN(C(=O)c3ccccc3C)CC2)n1	-18	3%	.	-2%	7	2%
Cc1ccc(C)c(CNS(=O)(=O)c2c(C(=O)N3CCCC3)c(C)n(C)c2C)c1	-6	-1%	0%	-1%	-2	2%
O=C(c1cccc(F)c1)N1CCC2(CCN(Cc3cc(C(F)(F)F)cc(C(F)(F)F)c3)CC2)CC1	.	.	.	0%	.	.
C#CC(C)(CC)NC(=O)Cn1nnc(-c2ccc(OCc3ccccc3Cl)cc2)n1 (configuration not stated)	.	.	.	1%	.	.
O=C(Nc1sc2c(c1C(=O)Nc1cccc(Cl)c1)CCCC2)c1cccs1	-5	.	.	?	-6	.
CC1(C)S[C@@H]2[C@H](NC(=O)C(C(=O)Oc3ccc4c(c3)CCC4)c3ccccc3)C(=O)N2[C@H]1C(=O)O (some centres not stated)	.	.	.	1%	.	.
Cc1ccnc(SCc2ccc([N+](=O)[O-])cc2)n1	46	-2%	2%	2%	17*	6%
O=C1C2=C(Nc3ccccc3SC2c2ccco2)c2ccccc21 (configuration not stated)	78*	-14%	-55%	?	33*	-3%
CC(=O)Nc1ccc(N=Cc2c(O)c(C(=O)Nc3ccccc3)cc3ccccc23)cc1	104*	3%	.	2%	26	1%
O=C(Nc1ccc(OC(F)(F)F)cc1)c1ccc2ccccc2n1	55	-2%	-4%	2%	42*	6%
COc1ccc(N/C=C/C(=O)c2ccccc2)cc1	.	-1%	-22%	?	9	7%
O=C(Nc1cccc2ccccc12)c1ccc([N+](=O)[O-])cc1	21	2%	-11%	1%	14*	-1%
C=CC[C@H](CC(=O)OC(C)(C)C)C(=O)OC[C@H]1CCCN1C(=O)[C@@H](CC=C)CC(=O)N(CCO)Cc1ccccc1	.	1%	.	0%	.	.
CCc1cc(OCCCCNCc2ccccc2)ccc1Cl	-12	-19%	-31%	-12%	-7	-5%
O=C(Nc1ccc(F)cc1F)c1ccc2nc(N3CCOCC3)sc2c1	49*	5%	-11%	-2%	18*	-1%
Cc1nn(CCC(=O)N2CCN(c3ccccc3F)CC2)c(C)c1S(=O)(=O)N1CCCC1	.	.	.	0%	.	.
COc1cccc(Cn2cc(N)cn2)c1	-8	-1%	0%	-6%	-2	8%
NC(=O)c1c(NC(=O)c2cccs2)sc2c1CCCCCC2	55	?	-73%	-7%	30*	0%
Cc1c(Cl)c(C(=O)NNC(=S)Nc2ccc(F)cc2)nn1C	179*	0%	-1%	-26%	34*	3%
COc1ccccc1C(=O)NCC1(N2CCN(C)CC2)CCCCC1	.	.	.	8%	.	.
c1cc(-c2noc(-c3ccc4c(c3)OCO4)n2)ccn1	.	.	11%	.	.	.

Bioassay records deposited in PubChem BioAssay by National Center for Advancing Translational Sciences (NCATS).
